Compounds with a hit are over-represented: about 3.5% of the library has one in this group of screens.
TEAD-YAP inh – TEAD-YAP interaction inhibition, primary screen, TEAD-YAP interaction inhibitor project, luminescence, HEK-TIYL cells | TEAD-Gal4/YAP UAS-luciferase luminescence | inhibition, % at 9.12 µM | hit rate 1.4% among 640,000 | AID 1259422, 2018; in the data active means inhibition above about 32%
MITF primary – MITF inhibitors, primary screen, biochemical, AlphaScreen, human; AlphaScreen MITF homodimerization, bead proximity signal; inhibition, % at 2.6 µM; hit rate 0.91% among 650,000; AID 1259374, 2018; in the data active means inhibition above about 50%
GPR151 ag – activators of human GPR151, primary screen, cell-based, PathHunter beta-arrestin, luminescence; hit rate 1% among 650,000; PathHunter beta-arrestin GPR151 cells; G-protein coupled receptor 151 (Homo sapiens), Q8TDV0; activation, % at 11.2 µM; in the data active means activation above about 4.9%
Target sequence (Q8TDV0 whole entry, looked up): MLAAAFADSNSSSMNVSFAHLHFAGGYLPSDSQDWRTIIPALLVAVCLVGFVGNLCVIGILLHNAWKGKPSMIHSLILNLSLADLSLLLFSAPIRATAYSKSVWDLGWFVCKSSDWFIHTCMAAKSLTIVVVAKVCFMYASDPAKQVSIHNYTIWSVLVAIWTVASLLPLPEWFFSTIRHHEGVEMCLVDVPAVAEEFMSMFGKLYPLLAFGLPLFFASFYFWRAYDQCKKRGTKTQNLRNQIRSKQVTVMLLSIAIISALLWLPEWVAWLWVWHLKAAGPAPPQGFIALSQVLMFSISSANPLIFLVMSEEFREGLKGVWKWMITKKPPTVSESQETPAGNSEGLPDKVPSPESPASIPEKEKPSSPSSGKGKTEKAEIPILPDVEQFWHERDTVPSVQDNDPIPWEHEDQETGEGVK
FBW7 activator – FBW7 E3 ligase activators, primary screen, biochemical, AlphaScreen, human | F-box/WD repeat-containing protein 7 (Homo sapiens), Q969H0 | AlphaScreen FBW7–phospho-cyclin E peptide binding, activator screen | normalized activity (activation), % at 26.1 µM | hit rate 0.13% among 650,000; in the data active means normalized activity above about 1.9%;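 further: purified mutant Fbw7 with reduced substrate affinity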
GPR151 conf act – GPR151 activators, triplicate retest, confirmation, cell-based, PathHunter beta-arrestin, luminescence. shares compounds with GPR151 ag. GPR151 PathHunter beta-arrestin cells, 90 min; % of EA-reagent control over plate median. activation, % at 11.2 µM. 6,700 tested, under 10 active;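 active means mean percent activation across replicates above the confirmation screen cutoff of 4.91%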
GPR119 counter – GPR119 activators in beta-arrestin cells, counter-screen for GPR151 activator project, cell-based, PathHunter beta-arrestin, luminescence, triplicate; shares compounds with GPR151 ag; 90 min; 0 = compound-well median, 100 = enzyme-acceptor control; activation, % at 11.2 µM; hit rate 0.3% among 6,700; AID 1508611, 2020;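 active means mean percent activation in the counterscreen above 29.09%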;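 further: counterscreen on off-target GPR119 to flag nonselective hits from the GPR151 activator screen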
A number is an active result; . = inactive; / = no result given; ! = not active in a repeat.

SMILES	TEAD-YAP inh	MITF primary	GPR151 ag	FBW7 activator	GPR151 conf act	GPR119 counter
COc1ccc(NC(=O)Nc2c3c(nn2C(C)(C)C)CSC3)cc1	.	.	5.5	.	.	.
Cc1cnc(Nc2cccc(N(C)C)c2)nc1NCCN(C(C)C)C(C)C	.	.	.	.	/	/
Fc1ccccc1OCCN1CCOCC1	.	.	.	.	/	/
FC(F)(F)c1ccc(Cn2cnc3c(Nc4ccc(N5CCOCC5)cc4)nc(Cl)nc32)cc1	.	.	6.9	.	.	.
COc1ccc(/C(N)=N/OC(=O)c2cc(Cl)ccc2OC)cc1	.	.	6.8	.	.	.
Cc1nc2ncccc2c(=O)n1-c1ccc(NC(=O)CC2CCCCC2)cc1	.	.	.	.	/	/
CCOC(=O)c1cnc(SC2CC(=O)N(c3cccc(F)c3)C2=O)nc1N (stereo unspecified)	.	.	7.5	.	.	.
CC[C@@H](C(=O)[C@@H](C)[C@@H](O)[C@H](C)[C@@H]1O[C@@H]([C@@H](CC)C(=O)O)CC[C@@H]1C)[C@H]1O[C@]2(C=C[C@@H](O)[C@]3(CC[C@@](C)([C@H]4CC[C@](O)(CC)[C@H](C)O4)O3)O2)[C@H](C)C[C@@H]1C	77.7!	.	10.7!	.	.	.
COc1cc(=O)n2c(c1C(=O)N1CCCC1)CCN(Cc1cc(C)c(C)cc1C)CC2	.	.	5.2	.	.	.
O=C(COC(=O)CSCc1c[nH]c(=O)[nH]c1=O)Nc1ccc2ccccc2c1	.	.	.	.	/	/
O=C(NCCO)c1ccc(OC2OCCOC2Oc2ccc(C(=O)NCCO)cc2)cc1 (stereo unspecified)	.	.	.	.	/	/
COc1cccc(OC)c1C(=O)Nc1ccccc1C(C)(C)C	.	.	.	.	/	/
Cc1cn2c(=O)c(C(=O)NOCc3cccc(C(F)(F)F)c3)cnc2s1	.	.	14	.	.	.
O=C(NCCN1CCOCC1)c1csc(Nc2ccncn2)n1	.	.	.	.	/	/
Cc1cc2c(cc1C)C(c1cc([N+](=O)[O-])ccc1Cl)CC(=O)N2 (stereo unspecified)	.	.	5.0	.	.	.
O=C(CSc1cn(CCNC(=O)c2ccccc2)c2ccccc12)NCC1CCCO1 (stereo unspecified)	.	.	.	.	/	/
COc1ccc(CC(=O)Nc2ccc(Cl)cc2C(=O)O)cc1	.	.	.	.	/	/
CCc1ccc(C(=O)COC(=O)CCC(=O)Nc2ccc([N+](=O)[O-])cc2)cc1	.	.	.	.	/	/
CN1CCN(CCCCOc2cccc([N+](=O)[O-])c2)CC1	.	.	5.6	.	.	.
Cc1ccc(S(=O)(=O)CCN2CCN(Cc3ccccc3)CC2)cc1	.	.	.	.	/	/
O=C(CN1C(=O)COc2cc(S(=O)(=O)N3CCCC3)ccc21)NC1CCCCCCC1	.	.	7.1	.	.	.
O=C(Nc1ccc(N2CCCCC2)c(C(=O)O)c1)c1ccco1	.	.	.	.	/	/
CCOc1cc(/C=C2/C(=N)N3N=C(CC)SC3=NC2=O)cc(Cl)c1OCCOc1cc(C)ccc1C	.	.	8.4	.	.	.
COc1ccc(CNC(=O)CNC(=S)N(Cc2cccs2)C2CCCC2)cc1	.	.	.	.	/	/
Cc1csc(NC(=O)C(C)(C)Oc2ccc(Cl)cc2)n1	.	.	.	.	/	/
SMILES	TEAD-YAP inh	MITF primary	GPR151 ag	FBW7 activator	GPR151 conf act	GPR119 counter
Cc1cc2c(cc1S(=O)(=O)Nc1ccccn1)OCCN2C	.	.	.	.	/	/
CCOC(=O)c1oc2ccccc2c1NC(=O)c1ccc(Cl)s1	.	.	6.5	.	.	.
COc1ccc(CCNC(=O)c2cc(-c3cccc(OC)c3)nc3ccccc23)cc1	.	.	.	.	/	/
O=C(Nc1ccc(-c2nc3ccccc3o2)cc1)C1CCN(Cc2ccccn2)CC1	.	.	.	.	/	/
COc1cccc(OCC(=O)NNC(=O)C(c2ccccc2)c2ccccc2)c1	.	.	.	.	/	/
CC1(C)C(=O)Nc2ccccc2N1C(=O)COC(=O)c1ccc([N+](=O)[O-])o1	.	.	5.7	.	.	.
Cc1occc1C(=O)N1CCCC(C(=O)Nc2cccc(-c3ccc(F)cc3)c2)C1 (stereo unspecified)	.	.	.	.	/	/
CC(=O)c1ccc(NC(=O)c2ccccc2NS(=O)(=O)c2ccc(C)cc2)cc1	.	.	.	.	/	/
O=C(COc1ccc(Cl)cc1)Nc1ccccn1	48.6	.	9.2	.	.	.
COc1ccc(CCn2c(SCC(=O)c3ccc(F)cc3)nc3ccccc3c2=O)cc1OC	.	.	5.4	.	.	.
CCN(CC)C(=O)c1sc(N)c(C(=O)OC(C)C)c1C	.	.	16.1	.	.	.
COCCNC(=O)Nc1nc(-c2ccc3c(c2)CCCC3)cs1	.	.	7.3	.	.	.
O=C(c1ccco1)N1CCN(C(=S)NCC2CCCO2)CC1 (stereo unspecified)	.	.	6.4	.	.	.
CCOC(=O)c1cc2c(c(CSc3nc4ccccc4c(=O)n3Cc3ccc4c(c3)OCO4)c1)OCOC2	.	.	4.9	.	.	.
CCC(=O)NNc1nc2ccc(OC)cc2s1	.	.	6.3	.	.	.
Cc1nonc1CN(C)C(=O)C1CC12CCN(C(=O)c1ccccc1C(F)(F)F)CC2 (stereo unspecified)	.	.	5.3	.	.	.
COc1ccc(CNC(=O)c2sc3cnccc3c2-n2cccc2)cc1	55	.	5.2	.	.	.
Cc1nnc(NC(=O)Cc2c(Cl)cccc2Cl)s1	.	.	.	.	/	/
CCCCCCc1cnc(-c2ccc(Br)cc2)nc1	.	.	.	.	/	/
CN1CCC(CNS(=O)(=O)CCc2ccccc2)CC1	.	.	5.7	.	.	.
FC(F)(F)c1cccc(CNc2ncnc3nc(Nc4ccc(N5CCOCC5)cc4)[nH]c23)c1	.	.	7.1	.	.	.
CCOc1ccccc1NC(=O)c1cc(S(=O)(=O)NCCc2ccccc2)ccc1F	.	.	5.0	.	.	.
CC1CCN(c2ncnc(N)c2[N+](=O)[O-])CC1	.	.	.	.	/	/
O=C(CSc1nc(-c2ccccc2)cn1-c1ccc(F)cc1)c1cccs1	.	.	.	.	/	/
Cc1c(Cl)cccc1NC(=O)c1ccc(N2C(=O)c3ccccc3C2=O)cc1	.	.	7.0	.	.	.
NC(=O)c1cc2cc(Cl)ccc2oc1=Nc1ccccc1	.	.	5.8	.	.	.

Screening data deposited in PubChem by The Scripps Research Institute Molecular Screening Center.
